Assay outcomes as filed in PubChem BioAssay.
Chronic BCR inh: qHTS Assay to Find Inhibitors of Chronic Active B-Cell Receptor Signaling; 0.05% of 340,000 active; Potency, µM (titrated, usually from 46.1 µM), for inactives: at the top dose activity change, negative = inhibition, hits mostly inhibitors; ABC-DLBCL IkBa-CBG/CBR reporter, luminescence ratio, 4 h; active = well fitted inhibition curve with a large enough effect in the signal ratio, with a control signal flat, not every such curve was filed as active; inconclusive = small, poorly fitted or top-dose-only effect, or effect the other way, or a change in a side signal; the % refers to the signal ratio;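 also: potency is read from the fitted curve at half-maximal effect; plate controls were basal doxycycline-induced cells for no effect and cells given 10 µM MG132 for full effect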
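TMD8 human ABC-DLBCL cells with doxycycline-inducible IκBα–green luciferase fusion and unfused red luciferase, in 0.5% FBS medium; compounds up to 46 uM, 4 h at 37C. Green/red luminescence ratio, filter-overlap corrected, fitted to concentration-response curves.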
TDP1 cell noCPT: qHTS for Inhibitors of human tyrosyl-DNA phosphodiesterase 1 (TDP1): qHTS in cells in absence of CPT | DT40 Tdp1-/- hTDP1 cells, no CPT, ATP luminescence, 48 h | Potency, µM (top dose mostly 46.2 µM), for the others: at the highest dose activity change, negative = growth inhibition, usual class: inhibitors | 15% of 420,000 active; also: potency is read from the fitted curve at half-maximal effect; % is scaled to controls: 0 for no effect and ±100 for the full control effect; nearly all actives have a fitted effect of over 55% in size
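Stably hTDP1-transfected Tdp1-null chicken DT40 cells were treated with library compounds minus camptothecin and grown for at least 48 hr at 37 °C, after which cellular ATP was quantified by luminescence.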
IL1B secr inh: qHTS for Inhibitors of Inflammasome Signaling: IL-1-beta AlphaLISA Primary Screen | THP-1 LPS/ATP IL-1B secretion, AlphaLISA, 16 h; active compounds read low | activity change, % at 57.5 µM | 4.7% of 360,000 active | AID 743279, 2014; in the data active = activity change below about -50%; inconclusive = mostly about -30% to -49%; also: % is scaled to controls: 0 for no effect and ±100 for the full control effect
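THP-1 cells pretreated 1 hr with compounds (up to 57.5 uM final), then stimulated with LPS (250 ng/mL final) plus ATP (1.25 mM final); secreted IL-1B measured by AlphaLISA after 16 hr, decreased signal indicating inhibition.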
DT40 TDP1 CPT: qHTS for Inhibitors of human tyrosyl-DNA phosphodiesterase 1 (TDP1): qHTS in cells in presence of CPT; chicken DT40 Tdp1-/-;hTDP1 cells + 20 nM CPT, ATP luminescence, 48 h; Potency, µM (highest dose often 46.2 µM), for inactives: top-dose activity change, negative = growth inhibition, actives largely listed as inhibitors; 12% of 420,000 active; AID 686979, 2013; also: potency is read from the fitted curve at half-maximal effect; % is scaled to controls: 0 for no effect and ±100 for the full control effect; nearly all actives have a fitted effect of over 55% in size
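Chicken DT40 Tdp1-/- cells stably complemented with human TDP1 were seeded at 400 cells/well in medium containing 20 nM camptothecin, exposed to pin-transferred compounds, and grown at 37 °C for at least 48 hr. Viability was read as ATP luminescence.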
SW480 rerep: A quantitative high throughput screen for small molecules that induce DNA re-replication in SW480 colon adenocarcinoma cells; SW480 DNA re-replication, Hoechst DNA content imaging, 48 h; Potency, µM (titrated, usually from 46.1 µM), for the others: at the top dose re-replication activation, actives largely listed as activators; 1.8% of 340,000 active; AID 624297, 2012; also: potency is read from the fitted curve at half-maximal effect; % of control where 0% means no effect; nearly all actives have a fitted effect of over 55% in size
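Image-based read-out: total Hoechst fluorescence of nuclei (405 nm excitation, 500-530 nm emission), with hits raising the fraction of high-intensity nuclei. SW480 colon cells incubated 48 hr with compounds at 37 C.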
MCF10A rereplic: A quantitative high throughput screen for small molecules that induce DNA re-replication in MCF 10a normal breast cells. 2.9% of 350,000 active. MCF 10A DNA re-replication, Hoechst nuclear intensity, 48 h. Potency, µM (series often up to 46.1 µM), inactives show at the top dose activity, positive = re-replication, actives largely listed as activators; also: potency is read from the fitted curve at half-maximal effect; % of control where 0% means no effect; nearly all actives have a fitted effect of over 50% in size
Active calls of the source: *. This is a sample that favours compounds with a hit; in the whole collection about 19% have one here. Unless noted, calls follow the shape of the dose curve; as a rule, active = well fitted curve in the direction sought with a large enough effect; inconclusive = small, poorly fitted or top-dose-only effect, or another doubt; inactive = no such curve, though single readings can be large; an effect the other way counts as inactive or inconclusive.

COc1cc(C(=O)NC2CCN(CC(=O)Nc3cccc(C)c3C)CC2)cc(OC)c1OC was read as Chronic BCR inh inconclusive, TDP1 cell noCPT inconclusive, IL1B secr inh -4, DT40 TDP1 CPT 18µM*, SW480 rerep 4% and MCF10A rereplic 7%.
`CN(CC(=O)Nc1ccccc1C(F)(F)F)Cc1c(O)ccc2ccccc12` gave Chronic BCR inh -17%, TDP1 cell noCPT -25%, IL1B secr inh inconclusive, DT40 TDP1 CPT -12%, SW480 rerep 8% and MCF10A rereplic 21%.
Screening CC1CCN(c2oc(-c3ccc(COc4ccccc4)o3)nc2C#N)CC1 returned TDP1 cell noCPT 10µM* and DT40 TDP1 CPT 21µM*.
CC(=O)Nc1cccc(C(=O)N2CCN(S(=O)(=O)c3ccc4ccccc4c3)CC2)c1 was read as Chronic BCR inh -10%, TDP1 cell noCPT 5%, IL1B secr inh -25, DT40 TDP1 CPT -19%, SW480 rerep -5% and MCF10A rereplic 1%.
`C#C[C@]1(OC(C)=O)CCC2C3CCC4=CC(=O)CC[C@@H]4C3CC[C@@]21C` (stereo partly drawn) gave Chronic BCR inh -16%, TDP1 cell noCPT 23µM*, IL1B secr inh 5, DT40 TDP1 CPT inconclusive, SW480 rerep -2% and MCF10A rereplic 10%.
`Cc1cc(-c2ccc(C)c(S(=O)(=O)N3CC(=O)Nc4ccccc43)c2)on1` gave Chronic BCR inh 5%, TDP1 cell noCPT 4%, IL1B secr inh 46, DT40 TDP1 CPT -5%, SW480 rerep 6% and MCF10A rereplic 9%.
`CCOC(=O)c1c(CN2CCN(C)CC2)n(C)c2cc(Br)c(OC)cc12` gave Chronic BCR inh -1%, TDP1 cell noCPT inconclusive, IL1B secr inh -19, DT40 TDP1 CPT inconclusive, SW480 rerep inconclusive and MCF10A rereplic inconclusive.
CC(=O)Nc1ccc(-c2csc(-c3cccnc3)n2)cc1 was read as Chronic BCR inh inconclusive, TDP1 cell noCPT inconclusive, IL1B secr inh -55*, DT40 TDP1 CPT inconclusive, SW480 rerep 8% and MCF10A rereplic 2%.
`Cc1ccc(-n2c(SCC(=O)N/N=C/c3c(C)nn(-c4ccccc4)c3C)nc3ccccc3c2=O)cc1` gave Chronic BCR inh 8%, TDP1 cell noCPT inconclusive, IL1B secr inh 6, DT40 TDP1 CPT 21µM*, SW480 rerep -3% and MCF10A rereplic 18%.
`COc1cccc(CNC(=O)C2CCN(Cc3cc4ccccc4n3Cc3ccc(C)cc3)CC2)c1` gave Chronic BCR inh 4%, TDP1 cell noCPT 21µM* and DT40 TDP1 CPT inconclusive.
Screening CCc1cc(C(=O)NC2CCCc3c2cnn3-c2ccc(F)cc2F)no1 (stereo not drawn) returned TDP1 cell noCPT 18µM*, IL1B secr inh 36 and DT40 TDP1 CPT 21µM*.
Cc1ccc(CNC(=O)c2cc3c(=O)n4cccc(C)c4nc3n(CC3CCCO3)c2=N)cc1 (stereo not drawn) was read as Chronic BCR inh 4%.
For COc1ccc(OC)c(-c2cc(C(=O)Nc3c(C)nn(Cc4ccc(C)cc4)c3C)no2)c1 the results were TDP1 cell noCPT 18µM* and DT40 TDP1 CPT 21µM*.
